Data on 55 compounds can be found in ChEMBL document CHEMBL4513216, “Probing the Open Global Health Chemical Diversity Library for Multistage-Active Starting Points for Next-Generation Antimalarials” (ACS Infect Dis, 2020).

Screen size: about 68,000 compounds; about 2,700 (4%) showed an effect of 50% or more. The sample holds strong results, similar compounds and a random draw of the others, so the mix is not that of the screen.

This assay has as its system Plasmodium berghei. Nature of the assay: Screen against P. berghei liver stage (PbLuc), transformed with Luciferase, at 2uM. It is filed as functional, HepG2. To be noted: tested at 2 uM.
Take `COc1ncc(CN(C)C(C)c2cccnc2)cn1` (stereo not given): the INHIBITION was determined as 40.8%.

Take `CN(CC(=O)N1CCC(Oc2ccc(C(F)(F)F)cn2)CC1)S(C)(=O)=O`: the INHIBITION is recorded as 17.26%.

Turning to `NC(=O)c1ccc(CN2CCC(N3CCCC3)CC2)cc1`, the INHIBITION was -29.69%.

On to `O=S(=O)(N1CCN(CC2CC2)CC1)N1CCCC1c1ccco1` (stereo not given), for which the INHIBITION is -20.95%.

Consider `Cc1cnc(CN(C)C(=O)C23CNCC2CNC3)[nH]1` (stereo not given), for which the INHIBITION was -16.03%.

Regarding `CCN1CCC(CNC(=O)C2(c3ccc(F)cc3)CC2)C1` (stereo not given), the INHIBITION was 20.41%.

With `Cn1ccnc1C(=O)N[C@@H]1CN(Cc2ccoc2)[C@@H]2CCCO[C@@H]21`, the INHIBITION is given as 26.76%.

For the compound `CCCc1cc(C(=O)N(C)Cc2ccc(OC)c3ncccc23)n(C)n1`, the INHIBITION came out at 58.56%.

Regarding `CC1=NOC(C(=O)N2CCC(O)(c3ccc4nc(C)ccc4c3)CC2)C1` (stereo not given), the INHIBITION is on record as -70.57%.

Regarding `Cc1ccc(NC(C)(C)c2nnnn2-c2ccc(Cl)cc2)c(C)c1`, the INHIBITION was -0.62%.

Regarding `CCc1cc(CNC(=O)N(C2CC2)C(C)c2ccco2)[nH]n1` (stereo not given), the INHIBITION was 61.42%.

For the compound `Cc1cc(C)c2nc(CN3CCC(C#N)CC3)cc(O)c2c1`, the INHIBITION is listed as 3.91%.

Turning to `CNC(=O)c1ccc(C(=O)N2CCCCC2Cn2cc(C)cn2)cn1` (stereo not given), the INHIBITION is 61.96%.

As for `Cc1cccc(C(=O)N2CCCC[C@]3(C)NC(=O)CCC[C@H]23)n1`, the INHIBITION is 49.48%.

Turning to `CCCc1nnc(N2CC[C@](C)(O)[C@H](C)C2)s1`, the INHIBITION is 40.28%.

In the case of `O=C(NCC(=O)N1CCCCC1)c1sccc1C1CC1`, the INHIBITION is reported as 54.62%.

As for `O=S(=O)(c1cccs1)N1CC[C@H]2[C@H]1CCN2c1ncccn1`, the INHIBITION is 56.76%.

As for `Cc1cccc(-c2noc(CN3CCCC(Cn4cncn4)C3)n2)c1` (stereo not given), the INHIBITION came to 54.85%.

For the compound `CCc1cc(NC(=O)C2CCCN(C(=O)c3ccncc3)C2)[nH]n1` (stereo not given), the INHIBITION was -7.81%.

On to `CCS(=O)(=O)N1C[C@H]2CN(c3cnn(C)c3)C(=O)[C@H]2C1`, for which the INHIBITION amounted to -33.15%.

On to `Cc1nc(CN(C)C2CCN(CCc3cnn(C)c3)C2)no1` (stereo not given), for which the INHIBITION was found to be 31.7%.

For `Cc1noc(-c2ccnc(Oc3ccc(CN4CCCC4)cc3C)c2)n1`, the INHIBITION is given as 27.72%.

Regarding `Cc1cccc(S(=O)(=O)N2C[C@@H]3C[C@H](C(=O)NC4CCC4)[C@H](C2)O3)c1`, the INHIBITION is recorded as 12.57%.

On to `CCOCCC1(CNC(=O)c2ccc(C)nc2)CCCC1`, for which the INHIBITION is recorded as -9.5%.

For the compound `CC(C)(C)CN1Cc2cc3c(cc2NCCC1=O)OCO3`, the INHIBITION came to -15.54%.

With `CN(Cc1ccc(F)cc1F)CC(C)(CO)CO`, the INHIBITION is 38.67%.

In the case of `C[C@@H]1CN(C(=O)c2cccs2)C[C@]12CCN(CCN(C)C)C2=O`, the INHIBITION amounted to 6.12%.

In the case of `CC(c1ccc(S(C)(=O)=O)cc1)N(C)C(=O)c1ccccc1I` (stereo not given), the INHIBITION was 6.85%.

On to `c1ccc(O[C@H]2COCCN(CC3CC3)C2)cc1`, for which the INHIBITION is on record as 20.5%.

Turning to `COc1cc(C2c3c(n[nH]c3C)N=C3COC(=O)C32)cc(Br)c1O` (stereo not given), the INHIBITION is given as 37.18%.

As for `N#Cc1ccc(NCc2cccc(COC3CCOCC3)c2)nc1`, the INHIBITION is reported as 66.24%.

With `CS(=O)(=O)NCCCN1CCCC1c1cccc(Br)c1` (stereo not given), the INHIBITION is reported as -8.52%.

As to `Cc1nc(C2CCCN(C(=O)c3ccc(S(C)(=O)=O)cc3)C2)no1` (stereo not given), the INHIBITION is recorded as -6.56%.

For `O=C(O)c1cc2c(nc1N1CCOCC1)CCN(C1CCOC1)CC2` (stereo not given), the INHIBITION was -51%.

Turning to `Cc1cc(N2CCC(N(C)C(=O)c3sccc3C)CC2)nc(C)n1`, the INHIBITION came out at -82.24%.

With `COc1ncccc1CNC(=O)NCCNC(=O)c1ccco1`, the INHIBITION is 39.92%.

For the compound `Cc1cccc(-c2nccnc2C2CCN(C)CC2)c1C`, the INHIBITION is reported as -25.17%.

For the compound `CCCS(=O)(=O)N1CCOC2(CCCN(c3ccccn3)C2)C1` (stereo not given), the INHIBITION is 2.39%.

As for `CCOc1cc(CN(C)Cc2ccccc2)ccc1OC(F)F`, the INHIBITION is on record as -5.59%.

As to `O=C(Nc1ccc2c(c1)OCO2)N1CCN(CCn2cccn2)CC1`, the INHIBITION came to 43.57%.

In the case of `OC1(CN(Cc2cccnc2)C2CCCCC2)CNCCOC1` (stereo not given), the INHIBITION is 74.3%.

For `OC(CNCCn1cccn1)c1cccc(Br)c1` (stereo not given), the INHIBITION is listed as -69.91%.

With `Cc1csc2ncc(-c3ccnc(N4CCC[C@H](C(N)=O)C4)n3)c(=O)n12`, the INHIBITION is on record as 43.16%.

Turning to `Cc1ccccc1N1CCN(C(=O)CC(C)C)CC1`, the INHIBITION is on record as 56.49%.

In the case of `N[C@H]1CN(CCOc2ccc(F)cc2)C[C@@H]1C1CC1`, the INHIBITION is 55.85%.

On to `CN(CC(=O)N1CCC(Oc2ccccc2)CC1)c1cnccn1`, for which the INHIBITION was 33.16%.

`O=C(c1cnccn1)N1CC[C@H]2[C@H]1CCN2S(=O)(=O)C1CC1`: the INHIBITION is on record as -17.44%.

In the case of `Cc1ccccc1CNc1ccccc1OCC(=O)N1CCOCC1`, the INHIBITION amounted to -64.94%.

On to `COc1ccc(NCCC(=O)NCc2cccnc2N(C)C)cc1`, for which the INHIBITION was determined as 35.54%.

`CC(C)N(C)S(=O)(=O)N1CCCC1C(=O)N1CCSCC1` (stereo not given): the INHIBITION turned out to be -36.67%.

With `CN(C)C(=O)C1(CCCc2ccncc2)CCCN1` (stereo not given), the INHIBITION worked out at 54.82%.

Consider `CCc1[nH]ncc1C(=O)N1CCCC(n2cccn2)C1` (stereo not given), for which the INHIBITION is 2.7%.

`CC(OCC1CC1)C(=O)N1CCCN(Cc2cnn(C)c2)CC1` (stereo not given): the INHIBITION was 47.12%.

Take `CC(Cn1ccnc1)NC(=O)NCc1cccnc1OC1CCCC1` (stereo not given): the INHIBITION worked out at 8.42%.

For the compound `CS(=O)(=O)NCCNC(=O)c1cnc(-c2ccccc2)nc1`, the INHIBITION is given as 73.01%.
